# Measurements taken from the supplement of paper PMC10849652.
# About 8,800 targets were measured; listed, in parts, are those with a hit and a random draw of the rest. About 0.5% of all pairs of compound and target were hits. A number with no mark means an inactive call.
# Key:
# Assay in all cases: log2 fold change, soluble protein after heating vs DMSO (PISA); higher = thermal stabilisation; K562 lysate, 10 uM; active = over 0.2 and 3.5 SD of the protein, either way, in both replicates (recomputed)
# [1] = compound: NCC(=O)Nc1ccc(-n2nc(C(F)(F)F)cc2-c2ccc3c(ccc4ccccc43)c2)cc1
# Summary of the method: (§1)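 Thermal stability, expressed as log-two fold change relative to solvent controls, is given from duplicates. Crude K562 extract in PBS pH 7.4 with 1 mM MgCl2, at 1 mg/mL protein, was treated with 10 μM compound for 30 min and heated in aliquots for 3 min across 48°C-58°C. After pooling, adjustment to 0.5% NP-40 at 4°C and centrifugation at 21,000xg for 90 min, supernatant protein was measured by TMTpro 16plex LC-MS/MS with channel sums equalised.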
# vorinostat = compound: O=C(CCCCCCC(=O)Nc1ccccc1)NO [vorinostat]
# Summary of the method: as §1
# silmitasertib = compound: O=C(O)c1ccc2c(c1)nc(Nc1cccc(Cl)c1)c1ccncc12 [silmitasertib]
# Summary of the method: as §1
# [2] = compound: O=C1NC(=O)C(c2cnc3ccccn23)=C1c1cn2c3c(cc(F)cc13)CN(C(=O)N1CCCCC1)CC2
# Summary of the method: as §1
# entospletinib = compound: c1cn2cc(-c3ccc4cn[nH]c4c3)nc(Nc3ccc(N4CCOCC4)cc3)c2n1 [entospletinib]
# Summary of the method: as §1
# Chain of UniProt Q9P281 (Q9P281 whole entry, looked up): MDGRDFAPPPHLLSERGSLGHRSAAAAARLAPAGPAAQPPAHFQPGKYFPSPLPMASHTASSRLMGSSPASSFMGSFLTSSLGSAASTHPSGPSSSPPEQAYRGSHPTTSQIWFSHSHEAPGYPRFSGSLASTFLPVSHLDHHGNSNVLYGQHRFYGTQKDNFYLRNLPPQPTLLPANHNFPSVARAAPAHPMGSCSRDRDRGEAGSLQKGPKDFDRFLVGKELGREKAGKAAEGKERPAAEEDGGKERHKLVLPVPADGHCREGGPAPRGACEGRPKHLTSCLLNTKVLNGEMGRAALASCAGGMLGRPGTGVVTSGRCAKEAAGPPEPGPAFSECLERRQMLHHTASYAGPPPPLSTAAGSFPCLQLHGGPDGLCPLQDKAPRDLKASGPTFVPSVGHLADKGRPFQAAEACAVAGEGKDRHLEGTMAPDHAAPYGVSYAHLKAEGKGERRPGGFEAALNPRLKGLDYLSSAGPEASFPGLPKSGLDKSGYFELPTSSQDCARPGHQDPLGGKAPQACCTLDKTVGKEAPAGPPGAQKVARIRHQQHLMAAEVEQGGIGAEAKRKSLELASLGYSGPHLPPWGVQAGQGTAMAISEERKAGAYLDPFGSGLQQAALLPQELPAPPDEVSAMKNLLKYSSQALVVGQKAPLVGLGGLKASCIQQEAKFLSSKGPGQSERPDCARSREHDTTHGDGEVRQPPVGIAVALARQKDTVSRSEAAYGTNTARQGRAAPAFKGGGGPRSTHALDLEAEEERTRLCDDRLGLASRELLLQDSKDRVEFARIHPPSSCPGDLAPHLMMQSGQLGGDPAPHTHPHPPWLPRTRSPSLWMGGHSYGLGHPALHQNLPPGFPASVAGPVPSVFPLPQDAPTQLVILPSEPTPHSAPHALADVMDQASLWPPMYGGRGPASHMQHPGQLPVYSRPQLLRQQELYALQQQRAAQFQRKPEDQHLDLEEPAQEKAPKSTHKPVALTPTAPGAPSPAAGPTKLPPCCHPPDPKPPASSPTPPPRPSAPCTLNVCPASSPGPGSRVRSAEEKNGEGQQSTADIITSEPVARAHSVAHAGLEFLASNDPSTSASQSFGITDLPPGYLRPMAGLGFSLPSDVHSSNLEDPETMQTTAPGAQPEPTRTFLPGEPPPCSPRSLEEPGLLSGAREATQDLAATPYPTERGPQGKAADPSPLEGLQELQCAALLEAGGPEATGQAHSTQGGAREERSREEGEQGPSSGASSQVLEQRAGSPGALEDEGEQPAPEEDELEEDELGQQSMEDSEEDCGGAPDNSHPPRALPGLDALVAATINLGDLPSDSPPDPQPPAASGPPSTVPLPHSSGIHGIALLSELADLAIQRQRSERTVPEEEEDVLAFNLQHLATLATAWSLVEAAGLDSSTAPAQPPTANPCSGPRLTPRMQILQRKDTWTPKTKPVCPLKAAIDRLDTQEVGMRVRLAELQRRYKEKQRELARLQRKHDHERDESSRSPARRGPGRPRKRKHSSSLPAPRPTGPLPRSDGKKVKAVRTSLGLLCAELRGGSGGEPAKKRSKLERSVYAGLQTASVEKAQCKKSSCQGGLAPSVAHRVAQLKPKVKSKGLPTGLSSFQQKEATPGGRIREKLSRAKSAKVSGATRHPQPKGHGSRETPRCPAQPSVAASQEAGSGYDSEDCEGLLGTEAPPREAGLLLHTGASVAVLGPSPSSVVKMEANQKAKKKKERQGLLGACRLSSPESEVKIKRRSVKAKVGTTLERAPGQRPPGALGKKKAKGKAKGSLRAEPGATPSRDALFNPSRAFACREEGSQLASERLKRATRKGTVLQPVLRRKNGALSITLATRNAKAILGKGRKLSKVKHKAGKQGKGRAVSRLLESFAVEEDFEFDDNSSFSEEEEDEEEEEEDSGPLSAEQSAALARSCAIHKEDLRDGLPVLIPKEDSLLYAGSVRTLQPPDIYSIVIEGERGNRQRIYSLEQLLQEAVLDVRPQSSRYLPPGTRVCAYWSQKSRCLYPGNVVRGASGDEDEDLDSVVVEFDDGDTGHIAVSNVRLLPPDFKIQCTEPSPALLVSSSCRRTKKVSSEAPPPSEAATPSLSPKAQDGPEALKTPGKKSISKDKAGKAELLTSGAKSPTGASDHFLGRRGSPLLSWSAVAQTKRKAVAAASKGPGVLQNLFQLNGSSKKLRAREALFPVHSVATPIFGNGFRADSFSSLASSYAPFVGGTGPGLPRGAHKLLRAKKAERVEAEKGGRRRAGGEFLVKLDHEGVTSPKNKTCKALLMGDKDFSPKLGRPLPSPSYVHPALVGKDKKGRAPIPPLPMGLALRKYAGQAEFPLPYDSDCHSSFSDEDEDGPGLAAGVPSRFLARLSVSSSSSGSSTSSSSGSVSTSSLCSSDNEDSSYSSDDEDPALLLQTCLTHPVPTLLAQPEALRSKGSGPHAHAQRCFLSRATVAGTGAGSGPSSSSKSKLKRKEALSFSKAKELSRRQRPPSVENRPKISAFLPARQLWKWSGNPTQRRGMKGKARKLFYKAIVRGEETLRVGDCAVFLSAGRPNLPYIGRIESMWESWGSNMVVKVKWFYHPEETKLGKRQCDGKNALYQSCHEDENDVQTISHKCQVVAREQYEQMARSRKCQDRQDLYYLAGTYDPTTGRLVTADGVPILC
# Chain of UniProt Q96SN8 (Q96SN8 whole entry, looked up): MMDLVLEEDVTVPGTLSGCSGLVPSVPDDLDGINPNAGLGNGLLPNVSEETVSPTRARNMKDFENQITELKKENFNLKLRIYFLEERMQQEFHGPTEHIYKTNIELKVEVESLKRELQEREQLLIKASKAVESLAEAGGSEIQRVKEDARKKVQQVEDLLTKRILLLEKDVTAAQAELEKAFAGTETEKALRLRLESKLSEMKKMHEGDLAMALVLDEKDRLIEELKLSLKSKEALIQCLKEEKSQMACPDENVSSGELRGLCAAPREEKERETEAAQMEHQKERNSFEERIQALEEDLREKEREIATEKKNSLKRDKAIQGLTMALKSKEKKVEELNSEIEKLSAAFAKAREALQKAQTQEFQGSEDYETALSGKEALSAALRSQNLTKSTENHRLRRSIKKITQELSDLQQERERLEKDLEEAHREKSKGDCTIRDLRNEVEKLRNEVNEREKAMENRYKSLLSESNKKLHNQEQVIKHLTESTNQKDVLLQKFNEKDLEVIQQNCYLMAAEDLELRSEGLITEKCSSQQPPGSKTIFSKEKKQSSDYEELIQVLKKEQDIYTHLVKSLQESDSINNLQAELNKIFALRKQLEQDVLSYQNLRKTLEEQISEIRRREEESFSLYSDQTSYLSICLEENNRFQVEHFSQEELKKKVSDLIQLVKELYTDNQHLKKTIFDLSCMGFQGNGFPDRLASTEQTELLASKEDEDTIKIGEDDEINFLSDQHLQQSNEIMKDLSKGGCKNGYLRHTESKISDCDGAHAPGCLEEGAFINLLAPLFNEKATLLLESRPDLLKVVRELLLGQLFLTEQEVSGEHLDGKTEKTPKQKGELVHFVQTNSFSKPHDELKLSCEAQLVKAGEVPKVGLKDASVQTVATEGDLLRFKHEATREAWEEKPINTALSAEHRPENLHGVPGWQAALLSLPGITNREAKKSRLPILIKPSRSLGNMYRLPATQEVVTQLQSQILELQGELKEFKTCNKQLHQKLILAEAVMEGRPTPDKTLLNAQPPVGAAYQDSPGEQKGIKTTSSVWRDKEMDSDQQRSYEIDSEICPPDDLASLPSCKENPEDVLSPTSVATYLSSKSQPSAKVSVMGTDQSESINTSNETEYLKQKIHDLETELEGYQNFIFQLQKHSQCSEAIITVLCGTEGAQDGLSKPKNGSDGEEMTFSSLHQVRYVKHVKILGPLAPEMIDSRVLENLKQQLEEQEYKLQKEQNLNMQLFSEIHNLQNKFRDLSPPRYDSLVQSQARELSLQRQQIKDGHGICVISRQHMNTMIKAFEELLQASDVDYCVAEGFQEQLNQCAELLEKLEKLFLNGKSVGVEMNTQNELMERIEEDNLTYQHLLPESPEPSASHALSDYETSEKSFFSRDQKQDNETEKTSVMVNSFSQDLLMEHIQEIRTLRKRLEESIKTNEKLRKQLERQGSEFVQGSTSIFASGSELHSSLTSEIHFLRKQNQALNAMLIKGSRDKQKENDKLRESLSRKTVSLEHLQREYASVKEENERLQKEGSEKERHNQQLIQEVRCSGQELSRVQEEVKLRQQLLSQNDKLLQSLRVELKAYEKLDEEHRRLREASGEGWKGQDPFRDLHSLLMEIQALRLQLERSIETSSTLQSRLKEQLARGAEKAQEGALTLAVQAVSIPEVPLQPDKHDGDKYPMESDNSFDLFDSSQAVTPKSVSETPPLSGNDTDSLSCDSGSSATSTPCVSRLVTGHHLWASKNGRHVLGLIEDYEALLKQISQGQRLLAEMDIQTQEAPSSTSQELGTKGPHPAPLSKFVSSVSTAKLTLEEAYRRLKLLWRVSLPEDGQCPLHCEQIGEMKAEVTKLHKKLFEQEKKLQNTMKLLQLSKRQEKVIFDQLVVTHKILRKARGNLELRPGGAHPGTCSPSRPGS
# Chain of UniProt Q9HB09 (Q9HB09 whole entry, looked up): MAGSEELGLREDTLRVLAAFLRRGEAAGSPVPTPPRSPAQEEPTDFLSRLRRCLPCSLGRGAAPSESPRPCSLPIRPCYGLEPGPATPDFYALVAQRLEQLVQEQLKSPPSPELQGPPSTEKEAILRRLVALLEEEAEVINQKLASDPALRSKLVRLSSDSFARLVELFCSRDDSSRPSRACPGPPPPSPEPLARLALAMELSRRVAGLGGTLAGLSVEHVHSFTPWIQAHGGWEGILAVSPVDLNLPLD
# Chain of UniProt Q8N7R7 (Q8N7R7 whole entry, looked up): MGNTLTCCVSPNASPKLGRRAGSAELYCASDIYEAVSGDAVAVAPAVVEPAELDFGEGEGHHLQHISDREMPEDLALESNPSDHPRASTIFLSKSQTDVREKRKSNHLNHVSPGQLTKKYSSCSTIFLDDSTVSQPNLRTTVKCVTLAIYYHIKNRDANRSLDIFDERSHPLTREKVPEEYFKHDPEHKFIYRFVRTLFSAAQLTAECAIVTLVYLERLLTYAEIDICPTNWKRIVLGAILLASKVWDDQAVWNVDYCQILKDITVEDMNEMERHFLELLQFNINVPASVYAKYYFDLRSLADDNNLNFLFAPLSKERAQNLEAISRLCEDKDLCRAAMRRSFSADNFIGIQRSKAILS
Target,log2 fold change [1],log2 fold change (vorinostat),log2 fold change (silmitasertib),log2 fold change [2],log2 fold change (entospletinib)
BRD3 (UniProt Q15059),0.052,-0.117,-0.146,0.021,-0.018
BLOC1S6 (UniProt Q9UL45),-0.022,-0.386 (active),0.004,0.011,0.046
CASP6 (UniProt P55212),-0.014,-0.049,0.045,-0.018,-0.01
CCNYL1 (UniProt Q8N7R7),-0.013,-0.674 (active),0.079,0.019,-0.005
CCP110 (UniProt O43303),-0.033,-0.102,-0.131,-0.124,0.045
CCNB1 (UniProt P14635),0.05,-0.008,-0.013,-0.02,-0.009
C3 (UniProt P01024),0.024,-0.098,0.008,0.062,-0.036
CDK9 isoform 2 (UniProt P50750),0.081,-0.198,0.164,0.402,0.038
CCNK isoform 4 (UniProt O75909),0.032,0.093,-0.007,-0.051,-0.002
CARNMT1 (UniProt Q8N4J0),0.005,0.027,0.008,-0.028,-0.039
CAMK2B (UniProt Q13554),0.014,-0.133,-0.017,0.056,-0.02
BCL2L12 (UniProt Q9HB09),0.031,-0.033,0.1,-0.085,-0.129
C1orf131 isoform 5 (UniProt Q8NDD1),0.059,-0.445 (active),-0.025,0.039,-0.013
CCNA2 (UniProt P20248),0.005,0.075,-0.06,-0.026,-0.011
CAMK1 (UniProt Q14012),-0.13,0.027,-0.059,0.062,0.115
CDC123 (UniProt O75794),-0.064,-0.019,0.015,-0.032,0.043
CDC16 (UniProt Q13042),-0.068,-0.265 (active),0.023,-0.006,-0.015
CAMKK2 (UniProt Q96RR4),0.081,-0.325 (active),0.074,-0.02,0.039
BAHCC1 (UniProt Q9P281),0.009,-0.082,-0.086,-0.158,-0.069
CCAR2 (UniProt Q8N163),0.01,-0.399 (active),0.002,-0.02,0.02
CDK5RAP2 (UniProt Q96SN8),0.042,-0.156,0,0.026,-0.042
CEP76 (UniProt Q8TAP6),-0.1,-0.055,0.027,-0.051,0.039
CAMKK1 isoform 2 (UniProt Q8N5S9),0.006,-0.255,0.072,-0.007,-0.078
CDK2 (UniProt P24941),-0.02,0.006,0.248,0.202,0.039
